From PubChem BioAssay come the findings set out here.

The source made the active and inactive calls.

The target in one test is Albumin (Bos taurus) (UniProt P02769). Put plainly: compounds binding labelled BSA control protein – biochemical, small-molecule microarray, Alexa647 label, 635/667 nm fluorescence, artefact control for SMM control protein annotation, profiling panel (AID 1118).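 Further: score merges 667 nm emission intensity and signal-to-noise per printed compound spot.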 The note with it: BSA-A647 binding, fluorescence 635 nm, higher = more signal.
Test [1] can be described thus: probe aXIP binding to arrayed compounds – biochemical, NeuroSMM set, 635/667 nm fluorescence, primary screen (AID 1119).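 Further: probe is the protein aXip251-270 applied at 1 µg/mL to compound-printed slides; binding of probe to printed compounds measured as 667 nm fluorescence plus signal to noise.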 As to conditions: small-molecule microarray, higher = more signal, called active from +8 up or from −8 down.
The nature of test [2]: probe aNOTCH3 binding on compound microarray – biochemical, small-molecule microarray, 635/667 nm fluorescence, primary screen (AID 1120).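 Further: probe is a biotin-tagged antibody raised against NOTCH3 rather than NOTCH3 protein; score merges spot fluorescence near 667 nm with spot signal to noise.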 As to conditions: higher = more signal.
Test [3] in a line: probe aNOTCH2 binding on compound microarray – biochemical, small-molecule microarray, 635/667 nm fluorescence, primary screen (AID 1121).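 Further: score merges feature fluorescence read at 667 nm with its signal to noise.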 As to conditions: higher = more signal.
In test [4] the target is Carbonic anhydrase 2 (Homo sapiens) (UniProt P00918). The test can be described thus: compounds binding carbonic anhydrase 2 – biochemical, small-molecule microarray, Alexa647-labelled CAII, profiling panel (AID 1122). The note with it: CAII-A647 binding fluorescence, higher = more signal.
Test [5] can be described thus: COS7 lysate on small-molecule microarray, probe aHis, 635 nm (AID 1123).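 Further: z-score combines 667nm fluorescence intensity with signal-to-noise per printed compound spot.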 As to conditions: COS7 cell lysate, fluorescence, higher = more signal.
Test [6] is described as follows: probe aLAP1 signal on lysate-treated microarray – cell lysate, small-molecule microarray, COS7 lysate, primary screen (AID 1124).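 Further: lysate comes from COS7 cells expressing LAP1 and is applied at 0.3 µg/mL; score merges spot fluorescence near 667 nm with signal-to-noise over triplicate slides.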 As to conditions: probe aLAP1, fluorescence, higher = more signal.
Another test relates to Sam68 (KHDRBS1). The test can be described thus: compounds binding KHDRBS1 protein – biochemical, small-molecule microarray, 635 nm fluorescence, primary screen (AID 1125).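 Further: score merges 667 nm channel intensity with signal to noise over triplicate slides.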 The note with it: higher = more signal.
The subject of test [7] is Chordin-like protein 2 (CHRDL2). Put plainly: compounds binding chordin-like 2 – biochemical, small-molecule microarray, 635 nm fluorescence, primary screen (AID 1126).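 Further: printed compound slides probed with Chrdl2 protein at 4 µg/mL for 1 h at 4 C; score merges 667 nm emission intensity with signal to noise over three replicate slides.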 The note with it: fluorescence 635 nm, higher = more signal.
Test [8] concerns the target Concanavalin-A (Canavalia ensiformis) (UniProt P02866). The test can be described thus: compounds binding concanavalin A lectin – biochemical, small-molecule microarray, Alexa647 label, 635 nm, artefact control for SMM control protein annotation, primary screen (AID 1127).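 Further: z combines 667 nm emission intensity with signal-to-noise across three replicate slides.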 As to conditions: ConA-A647 binding fluorescence, higher = more signal.

Chain of Albumin (Bos taurus) (P02769 whole entry, looked up): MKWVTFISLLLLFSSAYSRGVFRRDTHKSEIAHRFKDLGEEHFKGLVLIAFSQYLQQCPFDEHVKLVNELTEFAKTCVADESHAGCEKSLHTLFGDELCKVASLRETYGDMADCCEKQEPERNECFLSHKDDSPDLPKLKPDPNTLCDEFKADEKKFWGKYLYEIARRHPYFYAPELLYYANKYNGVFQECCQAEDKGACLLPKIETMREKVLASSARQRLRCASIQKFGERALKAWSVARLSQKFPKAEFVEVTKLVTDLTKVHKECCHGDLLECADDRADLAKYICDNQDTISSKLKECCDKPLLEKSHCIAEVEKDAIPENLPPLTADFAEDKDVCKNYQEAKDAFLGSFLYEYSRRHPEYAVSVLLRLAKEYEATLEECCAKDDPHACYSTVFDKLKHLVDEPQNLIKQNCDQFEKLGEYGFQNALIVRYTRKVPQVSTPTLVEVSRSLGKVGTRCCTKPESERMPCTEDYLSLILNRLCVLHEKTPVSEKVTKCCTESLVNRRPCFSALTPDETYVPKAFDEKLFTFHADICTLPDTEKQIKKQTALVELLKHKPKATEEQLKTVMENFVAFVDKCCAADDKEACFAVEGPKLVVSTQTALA
Chain of Concanavalin-A (Canavalia ensiformis) (P02866 whole entry, looked up): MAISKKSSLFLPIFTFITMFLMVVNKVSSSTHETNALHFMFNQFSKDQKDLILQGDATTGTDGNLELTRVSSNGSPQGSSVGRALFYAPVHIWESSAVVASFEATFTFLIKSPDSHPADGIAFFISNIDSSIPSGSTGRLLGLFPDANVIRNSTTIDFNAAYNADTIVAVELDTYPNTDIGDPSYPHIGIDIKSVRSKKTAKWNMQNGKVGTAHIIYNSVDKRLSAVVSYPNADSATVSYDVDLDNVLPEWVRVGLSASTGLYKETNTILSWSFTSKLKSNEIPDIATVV

`C[N+](C)(C)CCCCNC(=O)[C@@H]1C[C@@H]2C(=O)N[C@@H](Cc3ccccc3)C(=O)N2[C@@H]1c1cccc(OCCO)c1`: the composite z-score with Albumin (Bos taurus) is -0.634; in test [2], -0.217; in test [3], -0.199; in test [4], 0.66; in test [5], 0.959; in test [6], -0.15. Moreover, the composite z-score is -0.174 with Sam68 (KHDRBS1), 1.04 in [7] and -0.504 in [8]. In addition, the composite Z-score in test [1] is 0.668 (inactive).
For `CC#CC(=O)Oc1ccccc1C=CC(=O)OCC`, the composite z-score with Albumin (Bos taurus) is -0.138; in test [2], 0.0035; in [3], -0.118; in test [4] it was 0.358; in test [5] it was -0.0224; in test [6] it was -0.021. Further, the figures for the composite z-score (in the test with Sam68 (KHDRBS1); in test [7]; in test [8]) were 0.82, -0.0448 and 0.502, respectively. In addition, in test [1], the composite Z-score was -0.263 (inactive).
On to `COCCOC(=O)N1C(=O)[C@@]2(c3cc(C#CCC(C(=O)OC)C(=O)OC)ccc31)[C@H](c1ccccc1OCCO)N1[C@H](c3ccccc3)[C@H](c3ccccc3)OC(=O)[C@H]1[C@@H]2C(=O)NC[C@H](O)c1ccccc1`, for which the composite z-score in the test with Albumin (Bos taurus) was -0.841; in test [2] it was 0.164; in test [3], 0.0568; in test [4] it was 0.483; in [5], 1.47; in test [6], 0.412. Besides, the composite z-score was found to be 1.3 with Sam68 (KHDRBS1), 0.972 in test [7] and 1.16 in test [8]. The composite Z-score in test [1] is 0.577 (inactive).
For the compound `C=C(COC)/C(=C/C[C@H](OC(C)=O)c1ccc(CO)o1)c1cc(C(=O)OC)ccc1OC`, the composite z-score with Albumin (Bos taurus) is 0.424; in [2], -0.103; in [3], -0.155; in test [4], 0.654; in [5], 0.107; in [6], 0.022. In addition, the composite z-score in the test on Sam68 (KHDRBS1) was 0.322; in test [7] it was 0.0151; in test [8], -0.714. In addition, the composite Z-score in test [1] is 0.482 (inactive).
Take `CCCC[C@@H]1C[C@H]1[C@@H](NC(=O)c1ccco1)c1ccccc1C(F)(F)F`: the composite z-score came out at 0.706 with Albumin (Bos taurus); 1.91 in [2]; 0.752 in [3]; 0.561 in test [4]; 1.09 in test [5]; 0.451 in test [6]. Moreover, the composite z-score with Sam68 (KHDRBS1) is -0.215; in test [7], 0.23; in test [8] it was 0.418. Besides, the composite Z-score in test [1] was -0.234 (inactive).
For `CCS[C@H]1[C@@H](C(=O)O)[C@H](c2ccc(C)cc2)N(S(=O)(=O)c2ccc(C)cc2)[C@@H]1CC`, the composite z-score is 0.804 in the test with Albumin (Bos taurus); 0.372 in test [2]; 0.0431 in test [3]; 0.519 in test [4]; 1.77 in test [5]; 0.5 in test [6]. Further, the composite z-score in the test on Sam68 (KHDRBS1) was 1.32; in test [7] it was -0.467; in [8] it was 0.615. Further, the composite Z-score in test [1] was -0.0164 (inactive).
As to `CC(C)C[C@@H]1NC(=O)[C@H](C(C)C)NC(=O)[C@@]23C(=O)N[C@@H](Cc4ccccc4)C2[C@H](C)[C@@]2(C)O[C@H]2C3/C=C/CC/C=C/CNC1=O` (stereo not given in full), the composite z-score in the test with Albumin (Bos taurus) is 0.371; in test [2], 0.0694; in test [3], -0.126; in [4] it was 0.532; in [5] it was 1.28; in [6], -0.0375. The figures for the composite z-score (with Sam68 (KHDRBS1); in [7]; in test [8]) were 1.29, 0.806 and 0.271, respectively. Moreover, the composite Z-score in test [1] was 0.131 (inactive).
As to `COC(=O)[C@H](Cc1ccccc1)N[C@@H](/C=C/C1CC1)[C@H](O)Cc1ccccc1`, the composite z-score was 0.0881 in the test with Albumin (Bos taurus); -0.246 in test [2]; -0.244 in [3]; 0.209 in [4]; -0.255 in [5]; 0.0885 in [6]. Also, the composite z-score was -0.0844 in the test on Sam68 (KHDRBS1), -0.0635 in [7] and 0.65 in [8]. Further, the composite Z-score in test [1] is -0.16 (inactive).
Regarding `C=CCNC(=O)[C@@H]1[C@H]2C(=O)O[C@H](c3ccccc3)[C@H](c3ccccc3)N2[C@H](c2ccc(O)cc2)[C@@]12C(=O)Nc1ccc(C#CCNC(N)=O)cc12`, the composite z-score was 0.118 with Albumin (Bos taurus); -0.169 in test [2]; -0.166 in test [3]; 0.352 in test [4]; 0.636 in test [5]; 0.73 in test [6]. Besides, the composite z-score is 0.512 in the test with Sam68 (KHDRBS1), -0.671 in [7] and 0.0889 in test [8]. Further, the composite Z-score in test [1] is 0.0219 (inactive).
For `COC(=O)[C@@]1(Cc2ccc(F)cc2)[C@H]2c3cc(C(=O)N4CCCC4)n(Cc4ccc(S(C)(=O)=O)cc4)c3C[C@H]2CN1C(=O)c1ccccc1`, the composite z-score with Albumin (Bos taurus) was 1.08; in test [2], 0.827; in test [3], 0.365; in [4] it was 0.718; in test [5], 3.34; in [6], 1.21. Besides, the results for the composite z-score (in the test on Sam68 (KHDRBS1); in test [7]; in test [8]) were 0.995, -0.26 and 1.05, respectively. Besides, in test [1], the composite Z-score was 1 (inactive).
As to `CC1(C)[C@@H]2CC(C(O)C3C=CC4C(=O)N(Cc5ccccc5)C(=O)C4N3n3cnnc3)=C[C@H]1C2` (stereo not given in full), the composite z-score with Albumin (Bos taurus) was 0.925; in [2] it was -0.0079; in test [3], -0.0866; in test [4], 0.651; in test [5] it was 1.39; in test [6], 0.641. Moreover, the composite z-score with Sam68 (KHDRBS1) is 1.34; in test [7] it was 0.371; in test [8] it was 0.39. The composite Z-score in [1] is -0.132 (inactive).
With `C=C(CCCC)/C(=C/C[C@@H](OC(=O)c1ccncc1)c1ccc(OCCO)cc1)c1cc(C(=O)OC)ccc1OC`, the composite z-score is 0.445 with Albumin (Bos taurus); -0.0288 in test [2]; -0.123 in test [3]; 0.554 in test [4]; 0.517 in test [5]; 0.546 in [6]. Further, the composite z-score in the test on Sam68 (KHDRBS1) came to 1.12; in test [7], 0.0685; in [8] it was 0.249. The composite Z-score in [1] is -0.367 (inactive).
On to `Cc1ccc(S[C@]2(C(=O)NCCCN(C)C)CC(=O)N(Cc3cc(C(F)(F)F)cc(C(F)(F)F)c3)[C@@H]2c2ccc(CO)cc2)cc1`, for which the composite z-score is 0.384 with Albumin (Bos taurus); -0.149 in test [2]; -0.106 in test [3]; 0.874 in test [4]; 0.616 in test [5]; 0.357 in test [6]. Besides, the composite z-score is -0.427 in the test on Sam68 (KHDRBS1), -0.869 in test [7] and -0.949 in test [8]. In test [1], the composite Z-score was 0.624 (inactive).
As for `C=CC[C@]1(C(=O)NCCCOC)N=C(c2ccc(OCCCO)cc2)O[C@H]1c1ccccc1CN=[N+]=[N-]`, the composite z-score with Albumin (Bos taurus) was 0.782; in test [2], 0.119; in [3], -0.0013; in [4], 0.748; in test [5], 2.59; in [6] it was 0.298. For the same compound, the composite z-score was 1.14 in the test on Sam68 (KHDRBS1), -0.257 in test [7] and 0.983 in test [8]. Besides, in [1], the composite Z-score is 0.571 (inactive).
